Results published in the supplement of paper PMC11732987, “Enantioselective OTUD7B fragment discovery through chemoproteomics screening and high-throughput optimisation” (Communications Chemistry, 2025).

target: OTUB1 (UniProt Q96FW1); assay: log2 ratio of Biotin-Ahx-Ub-VS probe labelling (fragment/DMSO); higher = less target engagement (more negative = stronger competition), active = hit call of the paper (q ≤ 0.05, log2 ratio ≤ -1); settings: compound concentration: 200 uM; treatment time: 3 h
Sequence (Q96FW1 whole entry, the tested form may be a part): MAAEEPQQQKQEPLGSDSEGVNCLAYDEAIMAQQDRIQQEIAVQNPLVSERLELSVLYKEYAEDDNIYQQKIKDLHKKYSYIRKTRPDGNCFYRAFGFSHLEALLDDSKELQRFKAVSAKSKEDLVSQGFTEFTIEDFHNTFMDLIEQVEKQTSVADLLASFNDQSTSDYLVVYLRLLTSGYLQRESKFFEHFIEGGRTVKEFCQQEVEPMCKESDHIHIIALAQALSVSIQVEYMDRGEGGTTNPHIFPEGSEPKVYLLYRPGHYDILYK
Outline: (§1)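 Triplicate samples of HEK293T lysate, 495 µg each, received fragment at 200 µM or vehicle for 3 h, followed by Biotin-Ahx-Ub-VS (0.5 µM final) for 1 h. After NeutrAvidin enrichment of labelled DUBs and LysC/trypsin digestion, peptides were run by diaPASEF LC-MS/MS. The values are average log2 fragment/vehicle ratios from global-median-normalised Spectronaut label-free quantities, tested by unpaired t-test on proteins having ≥2 unique peptides.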

Row | Compound | log2 ratio of Biotin-Ahx-Ub-VS probe labelling
1 | CC(NC(=O)CCl)c1csc(-c2ccccc2)n1.Cl (stereo not given) | -0.0384 (inactive)
2 | CCN(C(=O)CCl)C1CCCCC1 | 0.0443 (inactive)
3 | CN(C)C(=O)c1ccc(NC(=O)CCl)cc1 | 0.31 (inactive)
4 | NC(=O)C1CCCN(C(=O)CCl)C1 (stereo not given) | -0.301 (inactive)
5 | Cc1cccc(N(CCC#N)C(=O)CCl)c1C | 0.00102 (inactive)
6 | CC(NC(=O)CCl)c1cc2n(n1)CCCC2.Cl (stereo not given) | 0.0152 (inactive)
7 | O=C(CCl)NCc1cccc(N2CCCC2=O)c1 | 0.122 (inactive)
8 | N#Cc1ccccc1N1CCN(C(=O)CCl)CC1 | -0.449 (inactive)
9 | Cl.Cn1nc2c(c1CNC(=O)CCl)CCCC2 | -0.175 (inactive)
10 | Cc1ccc(C(=O)NCCNC(=O)CCl)cc1 | -0.162 (inactive)
11 | Cc1nc(-c2cccc(NC(=O)CCl)c2)cs1 | -0.0946 (inactive)
12 | Cl.O=C(CCl)N1CCc2ncncc2C1 | -0.263 (inactive)
13 | CC(NC(=O)CCl)c1cccc2ccccc12 (stereo not given) | -0.352 (inactive)
14 | Cc1ccc(N(C(=O)CCl)C2C=CS(=O)(=O)C2)cc1 (stereo not given) | -0.0537 (inactive)
15 | Cc1cccnc1NC(=O)C1CCN(C(=O)CCl)CC1.Cl | -0.251 (inactive)
16 | O=C(CCl)N(C1=CCCCC1)C1CC1 | -0.159 (inactive)
17 | O=C(CCl)N1CCN(C(=O)Nc2ccccc2)CC1 | 0.155 (inactive)
18 | CC(NC(=O)CCl)c1noc(Cc2ccccc2)n1 (stereo not given) | 0.0412 (inactive)

Row | Compound | log2 ratio of Biotin-Ahx-Ub-VS probe labelling
19 | Cc1cccn2cc(CCNC(=O)CCl)nc12.Cl | -0.0371 (inactive)
20 | Cl.O=C(CCl)NC1(c2ncccn2)CCC1 | -0.293 (inactive)
21 | O=C(CCl)N1CCCC2CCCCC21 (stereo not given) | 0.0815 (inactive)
22 | O=C(CCl)N1CCC(OCc2ccccc2F)CC1 | -0.00851 (inactive)
23 | O=C(CCl)N(Cc1ccsc1)C1CC1 | -0.191 (inactive)
24 | O=C(CCl)N1CC2(CCOCC2)C1 | -0.183 (inactive)
25 | CN(C)C(=O)c1ccc(CNC(=O)CCl)cc1 | -0.0918 (inactive)
26 | CNC(=O)Cn1cc(NC(=O)CCl)cn1 | -0.0242 (inactive)
27 | O=C(CCl)N1CCC[C@@H]1c1ccon1 | -0.236 (inactive)
28 | CN1C(=O)c2ccc(NC(=O)CCl)cc2C1=O | 0.0722 (inactive)
29 | Cl.Cn1nccc1C(NC(=O)CCl)c1ccccc1 (stereo not given) | -0.173 (inactive)
30 | O=C(CCl)NCC1(c2ccccc2)CC1 | 0.0757 (inactive)
31 | Cc1n[nH]c(=O)c2c(NC(=O)CCl)oc(C)c12 | 0.329 (inactive)
32 | CC(NC(=O)CCl)c1ccc2[nH]ncc2c1 (stereo not given) | -0.374 (inactive)
33 | Cc1ccc2nnc(CNC(=O)CCl)n2c1 | 0.0976 (inactive)
34 | O=C(CCl)Nc1cc(Cl)ccc1C(=O)O | 0.108 (inactive)
35 | O=C(CCl)Nc1ccc(Cl)c(F)c1 | -0.259 (inactive)

target: T1, OTUD4 (UniProt Q01804); assay: as above; settings: compound concentration: 200 uM; treatment time: 3 h
T1 sequence (whole entry): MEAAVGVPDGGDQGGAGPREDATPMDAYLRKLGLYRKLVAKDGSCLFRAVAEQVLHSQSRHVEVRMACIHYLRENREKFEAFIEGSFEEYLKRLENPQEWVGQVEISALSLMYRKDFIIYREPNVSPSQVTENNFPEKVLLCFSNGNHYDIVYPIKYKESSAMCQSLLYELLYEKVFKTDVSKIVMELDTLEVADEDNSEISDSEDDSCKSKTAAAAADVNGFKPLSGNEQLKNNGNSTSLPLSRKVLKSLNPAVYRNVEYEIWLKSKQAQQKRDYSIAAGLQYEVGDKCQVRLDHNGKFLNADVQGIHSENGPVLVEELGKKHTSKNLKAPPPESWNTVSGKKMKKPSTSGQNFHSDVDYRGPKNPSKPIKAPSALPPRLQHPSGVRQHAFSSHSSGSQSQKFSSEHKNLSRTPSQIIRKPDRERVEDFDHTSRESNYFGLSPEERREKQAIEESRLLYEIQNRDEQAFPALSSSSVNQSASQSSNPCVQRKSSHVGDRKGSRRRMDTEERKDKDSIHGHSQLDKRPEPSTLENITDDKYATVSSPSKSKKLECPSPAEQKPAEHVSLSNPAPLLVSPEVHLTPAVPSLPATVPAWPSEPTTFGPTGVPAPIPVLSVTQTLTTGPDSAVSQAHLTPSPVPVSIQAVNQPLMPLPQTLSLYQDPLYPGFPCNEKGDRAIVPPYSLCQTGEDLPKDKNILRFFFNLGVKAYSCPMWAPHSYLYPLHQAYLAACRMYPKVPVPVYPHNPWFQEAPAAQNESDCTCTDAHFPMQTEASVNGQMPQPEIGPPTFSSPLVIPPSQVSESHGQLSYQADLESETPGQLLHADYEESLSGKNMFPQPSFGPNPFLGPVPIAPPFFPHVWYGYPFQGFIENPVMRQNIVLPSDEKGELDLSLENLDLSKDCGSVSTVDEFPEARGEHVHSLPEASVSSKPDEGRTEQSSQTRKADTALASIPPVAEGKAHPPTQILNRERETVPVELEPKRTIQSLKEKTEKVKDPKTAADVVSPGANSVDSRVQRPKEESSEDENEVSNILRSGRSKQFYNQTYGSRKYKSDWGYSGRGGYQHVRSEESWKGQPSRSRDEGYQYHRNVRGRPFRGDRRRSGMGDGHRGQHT
Outline: as §1

Row | Compound | log2 ratio of Biotin-Ahx-Ub-VS probe labelling
36 | CC(NC(=O)CCl)c1csc(-c2ccccc2)n1.Cl (stereo not given) | -1.31 (active)
37 | CCN(C(=O)CCl)C1CCCCC1 | -0.12 (inactive)
38 | CN(C)C(=O)c1ccc(NC(=O)CCl)cc1 | -0.109 (inactive)
39 | NC(=O)C1CCCN(C(=O)CCl)C1 (stereo not given) | 0.0344 (inactive)
40 | Cc1cccc(N(CCC#N)C(=O)CCl)c1C | -1.76 (active)
41 | CC(NC(=O)CCl)c1cc2n(n1)CCCC2.Cl (stereo not given) | 0.133 (inactive)
42 | O=C(CCl)NCc1cccc(N2CCCC2=O)c1 | -0.18 (inactive)
43 | N#Cc1ccccc1N1CCN(C(=O)CCl)CC1 | -0.714 (inactive)
44 | Cl.Cn1nc2c(c1CNC(=O)CCl)CCCC2 | -0.319 (inactive)
45 | Cc1ccc(C(=O)NCCNC(=O)CCl)cc1 | -0.371 (inactive)
46 | Cc1nc(-c2cccc(NC(=O)CCl)c2)cs1 | -0.305 (inactive)
47 | Cl.O=C(CCl)N1CCc2ncncc2C1 | -0.304 (inactive)
48 | CC(NC(=O)CCl)c1cccc2ccccc12 (stereo not given) | -1.01 (active)
49 | Cc1ccc(N(C(=O)CCl)C2C=CS(=O)(=O)C2)cc1 (stereo not given) | 0.0564 (inactive)
50 | Cc1cccnc1NC(=O)C1CCN(C(=O)CCl)CC1.Cl | -0.365 (inactive)
51 | O=C(CCl)N(C1=CCCCC1)C1CC1 | 0.037 (inactive)
52 | O=C(CCl)N1CCN(C(=O)Nc2ccccc2)CC1 | 0.0219 (inactive)
53 | CC(NC(=O)CCl)c1noc(Cc2ccccc2)n1 (stereo not given) | -0.692 (inactive)

Row | Compound | log2 ratio of Biotin-Ahx-Ub-VS probe labelling
54 | Cc1cccn2cc(CCNC(=O)CCl)nc12.Cl | 0.123 (inactive)
55 | Cl.O=C(CCl)NC1(c2ncccn2)CCC1 | -0.17 (inactive)
56 | O=C(CCl)N1CCCC2CCCCC21 (stereo not given) | -0.106 (inactive)
57 | O=C(CCl)N1CCC(OCc2ccccc2F)CC1 | -0.169 (inactive)
58 | O=C(CCl)N(Cc1ccsc1)C1CC1 | -0.285 (inactive)
59 | O=C(CCl)N1CC2(CCOCC2)C1 | -0.122 (inactive)
60 | CN(C)C(=O)c1ccc(CNC(=O)CCl)cc1 | -0.365 (inactive)
61 | CNC(=O)Cn1cc(NC(=O)CCl)cn1 | -0.305 (inactive)
62 | O=C(CCl)N1CCC[C@@H]1c1ccon1 | -0.381 (inactive)
63 | CN1C(=O)c2ccc(NC(=O)CCl)cc2C1=O | -0.313 (inactive)
64 | Cl.Cn1nccc1C(NC(=O)CCl)c1ccccc1 (stereo not given) | -0.894 (inactive)
65 | O=C(CCl)NCC1(c2ccccc2)CC1 | -0.368 (inactive)
66 | Cc1n[nH]c(=O)c2c(NC(=O)CCl)oc(C)c12 | 0.0677 (inactive)
67 | CC(NC(=O)CCl)c1ccc2[nH]ncc2c1 (stereo not given) | -0.637 (inactive)
68 | Cc1ccc2nnc(CNC(=O)CCl)n2c1 | 0.0524 (inactive)
69 | O=C(CCl)Nc1cc(Cl)ccc1C(=O)O | 0.038 (inactive)
70 | O=C(CCl)Nc1ccc(Cl)c(F)c1 | -1.33 (active)
